Measurements reported in PubChem BioAssay (NCATS).
Records with an inconclusive call do not appear. Where a call stands in place of a potency, no number is given. Calls of active or inactive are those of the source. Unless noted, calls come from the whole dose curve; as a rule, active = well fitted curve in the direction sought with a large enough effect; inconclusive = small, poorly fitted or top-dose-only effect, or another doubt; inactive = no such curve, though single readings can be large; an effect the other way counts as inactive or inconclusive.

Assays:
[1] = Primary fluorescence-based thiol-reactive (MSTI) qHTS assay for identification of artifact compounds. (AID 1845221); conditions: MSTI thiol-reactivity probe, 1 h; series mostly up to 53.8 µM;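 note: thiol-reactive compounds lower the probe fluorescence signal; nearly all actives have a fitted effect of over 65% in size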
Outline: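 MSTI probe at 4 uM final in 2% DMSO/PBS pH 7.4; compounds, 1 h at room temperature in dark. Fluorescence Ex/Em 525/598 nm, normalised to Acetyl-MSTI and MSTI, fitted to 4-parameter Hill.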

[2] = tested on: Nanoluciferase (engineered Oplophorus gracilirostris luciferase); experiment: Primary Nanoluciferase (NLuc) qHTS assay for identification of artifact compounds. (AID 1845222); conditions: NLuc-conditioned medium, Nano-Glo luminescence, 5 min; series mostly up to 54.1 µM
Outline: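 Luminescence read-out of secreted NLuc in S16 cell conditioned medium (1:55); compounds tested with 15 min RT preincubation, then Nano-Glo substrate 1:100, 5 min. % inhibition vs no-enzyme and DMSO controls, 4-parameter Hill fit.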

[3] = Primary redox qHTS assay for identification of artifact compounds. (AID 1845223); conditions: Amplex Red/HRP redox cycling with DTT, fluorescence; series mostly up to 53.8 µM
Outline: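 Amplex Red (25 uM) and HRP (250 mU/mL) in HBSS, with compounds for 15 min, then 250 uM DTT for 30 min, room temperature, dark. Fluorescence 525/598 nm read; normalized to DMSO and 10 uM DA3003; Hill fit.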

[4] = qHTS profiling for inhibitors of Plasmodium falciparum proliferation (AID 504749); note: nearly all actives have a fitted effect of over 60% in size; conditions: P. falciparum in erythrocytes, SYBR Green DNA, 72 h, at 28.7 µM (top of the series)
Outline: (§1)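 P. falciparum-infected erythrocytes (0.3% parasitemia, 2.5% hematocrit final) were exposed to compounds for 72 h at 37 C in 5% CO2, then lysed with SYBR Green buffer overnight at room temperature; parasite DNA fluorescence was normalized to artemisinin and DMSO controls.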

[5] = molecular target: Cytochrome P450 2D6 (Homo sapiens) (UniProt P10635); experiment: qHTS for inhibitors of CYP2D6 against the NCATS DSHEA and TCM libraries (AID 1919972); conditions: CYP2D6 enzymatic inhibition, luminescence qHTS; series mostly up to 34.1 µM
Sequence of Cytochrome P450 2D6 (Homo sapiens) (P10635 whole entry, looked up): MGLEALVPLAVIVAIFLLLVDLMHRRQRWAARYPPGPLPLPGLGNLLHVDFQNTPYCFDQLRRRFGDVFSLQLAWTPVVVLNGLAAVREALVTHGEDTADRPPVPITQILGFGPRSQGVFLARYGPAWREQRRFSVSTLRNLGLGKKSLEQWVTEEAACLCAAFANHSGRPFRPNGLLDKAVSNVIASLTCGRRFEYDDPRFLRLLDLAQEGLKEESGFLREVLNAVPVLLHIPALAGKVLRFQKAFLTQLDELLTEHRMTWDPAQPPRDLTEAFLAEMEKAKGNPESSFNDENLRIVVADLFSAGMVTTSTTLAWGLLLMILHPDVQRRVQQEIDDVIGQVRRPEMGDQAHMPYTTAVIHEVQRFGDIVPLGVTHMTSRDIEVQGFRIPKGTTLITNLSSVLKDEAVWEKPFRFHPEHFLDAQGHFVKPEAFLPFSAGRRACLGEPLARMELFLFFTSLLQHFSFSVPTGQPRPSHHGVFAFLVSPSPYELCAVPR
Outline: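 Steps: enzyme plus luciferin substrate dispensed; test substances pinned; 15 min RT; 1x NADPH regenerating solution added, 30–45 min RT protected from light; detection reagent, 30 min RT; luminescence measured. Minus-enzyme wells as background.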

[6] = molecular target: Cytochrome P450 2C19 (Homo sapiens) (UniProt P33261); experiment: qHTS for inhibitors of CYP2C19 against the NCATS DSHEA and TCM libraries (AID 1919974); conditions: CYP2C19 enzyme inhibition, luminescence qHTS; series mostly up to 34.1 µM;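 note: luminescence from luciferin released by CYP2C19 oxidation of a pro-luciferin substrate; potency is the fitted concentration of half-maximal effect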
Sequence of Cytochrome P450 2C19 (Homo sapiens) (P33261 whole entry, looked up): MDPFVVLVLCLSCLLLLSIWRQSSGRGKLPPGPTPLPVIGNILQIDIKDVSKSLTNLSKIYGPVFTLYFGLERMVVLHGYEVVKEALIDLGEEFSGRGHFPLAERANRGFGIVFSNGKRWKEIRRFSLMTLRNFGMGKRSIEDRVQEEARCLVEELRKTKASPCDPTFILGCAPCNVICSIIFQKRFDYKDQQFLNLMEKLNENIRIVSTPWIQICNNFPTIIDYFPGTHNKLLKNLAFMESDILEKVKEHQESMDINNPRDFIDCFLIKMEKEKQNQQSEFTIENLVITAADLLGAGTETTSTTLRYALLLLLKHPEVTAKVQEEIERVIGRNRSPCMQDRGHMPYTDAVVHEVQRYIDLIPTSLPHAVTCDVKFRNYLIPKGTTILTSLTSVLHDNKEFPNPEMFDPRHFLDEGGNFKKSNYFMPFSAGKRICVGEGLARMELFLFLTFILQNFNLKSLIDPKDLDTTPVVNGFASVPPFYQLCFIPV
Outline: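 Light output from converted D-luciferin reports remaining CYP activity. Compounds preincubate with enzyme and substrate for 15 min; NADPH regeneration (1x final) runs the reaction for 30-45 min.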

[7] = KB-3-1 P-gp reporter qHTS against the NCATS DSHEA and TCM libraries (AID 1919975); conditions: KB-3-1 parental cells, CellTiter-Glo luminescence viability, 72 h; series mostly up to 26.1 µM
Outline: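 CellTiter-Glo luminescence viability readout; KB-3-1 parental cells, 500/well, attached ~4 h, then compound for ~72 h, 37C, 5% CO2. Bortezomib intraplate control.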

[8] = KB-8-5-11 P-gp reporter qHTS against the NCATS DSHEA and TCM libraries (AID 1919977); conditions: KB-8-5-11 cells; series mostly up to 26.1 µM
Outline: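 CellTiter-Glo luminescence after ~72 h exposure at 37C gave viability of KB-8-5-11 cells, the P-gp-overexpressing subline. Substances were titrated; colchicine was omitted from assay medium.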

[9] = qHTS Counterscreen for compound interference against the NCATS DSHEA and TCM libraries (AID 1919978); conditions: firefly luciferase detection reagent interference, luminescence;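 note: compounds preincubated with 1 µM D-luciferin or buffer before detection reagent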
Outline: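 Luminescence counterscreen for detection-kit interference: compounds at 19.5 nM–39.8 uM final, 15 min RT with 1 uM D-luciferin or buffer only; detection reagent added, 30 min RT, then read.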

[10] = Dual reporter qHTS for agonist of Pregnane X Receptor (hPXR) against the NCATS DSHEA and TCM libraries: Fluorescence readout (AID 1920058); conditions: PXR dual reporter cells; series mostly up to 40 µM
Outline: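 Measures viability of the PXR reporter HepG2 line by protease-substrate fluorescence (405/540 nm), taken 1 h after CellTiter-Fluor addition. Substances are tested as concentration series over a ~24 h exposure, with rifampicin as agonist control.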

[11] = molecular target: Nuclear receptor subfamily 1 group I member 2 (Homo sapiens) (UniProt O75469); experiment: Dual reporter qHTS for antagonist of Pregnane X Receptor (hPXR) against the NCATS DSHEA and TCM libraries: Luminescence Readout (AID 1920060); conditions: hPXR dual reporter cells, luciferase luminescence, antagonist mode; series mostly up to 40 µM;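 note: HepG2 cells carrying hPXR luciferase reporter stimulated with rifampicin at 2 µM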
Sequence of Nuclear receptor subfamily 1 group I member 2 (Homo sapiens) (O75469 whole entry, looked up): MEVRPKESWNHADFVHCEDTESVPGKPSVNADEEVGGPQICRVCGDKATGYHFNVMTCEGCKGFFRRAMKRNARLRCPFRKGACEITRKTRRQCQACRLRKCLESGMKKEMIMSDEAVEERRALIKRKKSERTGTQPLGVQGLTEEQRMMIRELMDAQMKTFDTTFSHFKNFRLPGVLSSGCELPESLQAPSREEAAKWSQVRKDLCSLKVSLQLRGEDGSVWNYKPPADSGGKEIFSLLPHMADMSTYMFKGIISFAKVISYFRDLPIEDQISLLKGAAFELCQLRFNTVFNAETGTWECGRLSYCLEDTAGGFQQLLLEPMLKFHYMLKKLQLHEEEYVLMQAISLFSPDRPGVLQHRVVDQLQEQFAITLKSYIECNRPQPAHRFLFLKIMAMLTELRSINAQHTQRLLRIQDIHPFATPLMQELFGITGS
Outline: (§2)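 HepG2 hPXR-Luc, 2000 cells/well, charcoal-stripped FBS medium; 5 h attach; RIF 2 uM final; 24 h 37C/5% CO2; CellTiter-Fluor 1 h, fluor 405/540; ONE-Glo 30 min RT, lum.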

[12] = Dual reporter qHTS for antagonist of Pregnane X Receptor (hPXR) against the NCATS DSHEA and TCM libraries: Fluorescence Readout (AID 1920061); conditions: PXR dual reporter cells, antagonist mode; series mostly up to 40 µM
Outline: as §2

[13] = tested on: 3D7; experiment: qHTS profiling for inhibitors of Plasmodium falciparum proliferation (AID 504749); note: nearly all actives have a fitted effect of over 60% in size; conditions: P. falciparum in erythrocytes, SYBR Green DNA, 72 h; series mostly up to 28.7 µM
Outline: as §1

[14] = tested on: 7G8; experiment: as above; conditions: P. falciparum in erythrocytes, SYBR Green DNA, 72 h; series mostly up to 28.7 µM
Outline: as §1

[15] = qHTS drug screen for cell cycle checkpoint inhibitors in PARPi-resistant BRCA-mutant ovarian cancer cell lines. (AID 1963452; calls by dose curve); conditions: PEO1/OlaR viability, CellTiter-Glo luminescence, 96 h, stronger effect = lower value
Outline: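 PEO1, PEO4 and PEO1/OlaR ovarian cancer cells, 600 per well, exposed 96 h at 37C to a dilution series. Viability read by CellTiter-Glo luminescence, normalized to DMSO and empty wells; activity summarized as Z-AUC.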

[16] = measured here: PEO1 parental Z-AUC

For `C/C=C(\C)C(=O)O[C@H]1[C@H](OC(C)=O)[C@]2(CO)[C@H](O)[C@H](O)[C@]3(C)C(=CCC4[C@@]5(C)CC[C@H](O[C@@H]6O[C@H](C(=O)O)[C@@H](O)[C@H](O[C@@H]7OC[C@H](O)[C@H](O[C@@H]8OC[C@H](O)[C@H](O)[C@H]8O)[C@H]7O)[C@H]6O[C@@H]6O[C@H](CO)[C@@H](O)[C@H](O)[C@H]6O)C(C)(C)C5CC[C@]43C)[C@@H]2CC1(C)C` (stereo partly specified), which activity change, negative = thiol reactive [1] is on record?
Its activity change, negative = thiol reactive is 214% [at 11.5 µM] (inactive).

What about the activity, negative = inhibition [2] of the same molecule?
Its activity, negative = inhibition is 2.49% [at 11.6 µM] (inactive).

What about the redox activity (% of DA3003) [3] of the same molecule?
The redox activity (% of DA3003) was 9.29% [at 11.5 µM] (inactive).

For `CC(=O)O[C@H]1C[C@@H](OC(C)=O)C(C)(C)C2C[C@@H](O)[C@]3(C)C(CC[C@@]4(C)[C@H](C5=CC(=O)OC5O)C[C@H]5O[C@]543)[C@]21C` (stereo partly specified), which outcome [2] is on record?
The outcome was “inactive”.

For `COC1C(O)C(OC2CCC3(C=O)C(CCC4C3CCC3(C)C(C5=CC(=O)OC5)CCC43O)C2)OC(C)C1OC1OC(CO)C(O)C(O)C1O` (stereo unspecified), which Potency [1] is on record?
Its Potency is “inactive”.

What about the outcome [2] of the same molecule?
Its outcome is “inactive”.

What about the outcome [3] of the same molecule?
The outcome was “inactive”.

Which results are given for `CCc1c(C(=O)C(N)=O)c2c(OCC(=O)OC)cccc2n1Cc1ccccc1`?
Potency [1]: inactive; outcome [2]: inactive; outcome [3]: inactive

With `CC(C)(O)[C@H]1O[C@H]2CC[C@@]3(C)[C@@](O)(CC[C@H]4Cc5c([nH]c6ccccc56)[C@@]43C)C2=CC1=O` as the molecule, how does the outcome [2] read?
Its outcome is “inactive”.

What about the outcome [3] of the same molecule?
The outcome was “inactive”.

Which results are given for `Cn1ncnc1COc1nn2c(-c3c(F)cccc3F)nnc2cc1C1CCC1`?
Potency [1]: inactive; outcome [2]: inactive; outcome [3]: inactive

With `O=C1CN=C(c2ccccc2)c2cc(Cl)ccc2N1CC1CC1` as the molecule, how does the activity, negative = inhibition ([4]; parasite line A) read?
Its activity, negative = inhibition is -5.97% (inactive).

And the activity, negative = inhibition ([4]; parasite line B)?
Its activity, negative = inhibition is -9.8% (inactive).

Which outcome [5] does the source give for `O=Cc1ccco1` here?
The outcome was “inactive”.

What about the Potency [6] of the same molecule?
The Potency was 6.31 µM (active).

And the outcome [7]?
The outcome was “inactive”.

What about the outcome [8] of the same molecule?
The outcome was “inactive”.

And the max response [9]?
The max response was -3.87% (inactive).

And the outcome [10]?
The outcome was “inactive”.

And the outcome [11]?
The outcome was “inactive”.

What about the outcome [12] of the same molecule?
Its outcome is “inactive”.

What about the activity, negative = inhibition ([4]; parasite line A) of the same molecule?
The activity, negative = inhibition was -15.5% (inactive).

What about the activity, negative = inhibition ([4]; parasite line B) of the same molecule?
Its activity, negative = inhibition is 9.74% (inactive).

And the Potency [13]?
The Potency was “inactive”.

And the Potency [14]?
The Potency was “inactive”.

With `CCCC(=O)OC(C(Cl)(Cl)Cl)P(=O)(OC)OC` (stereo unspecified) as the molecule, how does the activity, negative = inhibition ([4]; parasite line A) read?
The activity, negative = inhibition was -16.7% (inactive).

And the activity, negative = inhibition ([4]; parasite line B)?
Its activity, negative = inhibition is -35.8% (inactive).

What does the source list for `CC(=O)c1c(O)c(C)c(O)c(Cc2c(O)c3c(c(C(=O)/C=C/c4ccccc4)c2O)OC(C)(C)C=C3)c1O`?
Z-AUC [15]: 1.03 (inactive); Z-AUC [15, 16]: 0.667; Z-AUC ([15]; measured here: PEO4 Z-AUC): 0.636

Which results are given for `C=C[C@H]1CN2CC[C@H]1C[C@@H]2[C@@H](O)c1ccnc2ccccc12`?
Potency [1]: inactive; outcome [2]: inactive; outcome [3]: inactive; Z-AUC [15]: 1.32 (inactive); Z-AUC [15, 16]: 0.858; Z-AUC ([15]; measured here: PEO4 Z-AUC): 1.06

For `O=C1C2CC=CCC2C(=O)N1SC(Cl)(Cl)Cl` (stereo unspecified), which activity, negative = inhibition ([4]; parasite line A) is on record?
Its activity, negative = inhibition is -6.95% (inactive).

What about the activity, negative = inhibition ([4]; parasite line B) of the same molecule?
The activity, negative = inhibition was 5.29% (inactive).

And the Potency [13]?
Its Potency is “inactive”.

For `CCON=O`, which activity, negative = inhibition ([4]; parasite line A) is on record?
The activity, negative = inhibition was -4.19% (inactive).

What about the activity, negative = inhibition ([4]; parasite line B) of the same molecule?
Its activity, negative = inhibition is 0.895% (inactive).

And the Potency [13]?
Its Potency is “inactive”.

What about the Potency [14] of the same molecule?
The Potency was “inactive”.

With `CCC1(CC)C(=O)NC(=O)N(C)C1=O` as the molecule, how does the activity, negative = inhibition ([4]; parasite line A) read?
Its activity, negative = inhibition is 7.69% (inactive).

What about the activity, negative = inhibition ([4]; parasite line B) of the same molecule?
Its activity, negative = inhibition is -5% (inactive).

What about the Potency [13] of the same molecule?
Its Potency is “inactive”.

What about the Potency [14] of the same molecule?
Its Potency is “inactive”.

Which results are given for `CCCCCl`?
activity, negative = inhibition ([4]; parasite line A): 1.32% (inactive); activity, negative = inhibition ([4]; parasite line B): 10.6% (inactive); Potency [13]: inactive; Potency [14]: inactive

With `c1ccc2sc(SNC3CCCCC3)nc2c1` as the molecule, how does the activity, negative = inhibition ([4]; parasite line A) read?
Its activity, negative = inhibition is 7.11% (inactive).

What about the activity, negative = inhibition ([4]; parasite line B) of the same molecule?
The activity, negative = inhibition was 2.42% (inactive).

And the Potency [13]?
Its Potency is “inactive”.

Which activity, negative = inhibition ([4]; parasite line A) does the source give for `CCN(CC)C(=O)/C(Cl)=C(\C)OP(=O)(OC)OC` here?
The activity, negative = inhibition was -6.34% (inactive).

What about the activity, negative = inhibition ([4]; parasite line B) of the same molecule?
The activity, negative = inhibition was 3.3% (inactive).

And the Potency [13]?
The Potency was “inactive”.

With `O=C(CCl)c1ccc(Oc2ccc(C(=O)CCl)cc2)cc1` as the molecule, how does the activity, negative = inhibition ([4]; parasite line A) read?
The activity, negative = inhibition was 5.66% (inactive).

What about the activity, negative = inhibition ([4]; parasite line B) of the same molecule?
The activity, negative = inhibition was 2.87% (inactive).

And the Potency [13]?
Its Potency is “inactive”.

What about the Potency [14] of the same molecule?
The Potency was “inactive”.

For `OC(c1ccccc1)(c1ccccc1)C1CN2CCC1CC2` (stereo unspecified), which activity, negative = inhibition ([4]; parasite line A) is on record?
Its activity, negative = inhibition is 2.79% (inactive).

What about the activity, negative = inhibition ([4]; parasite line B) of the same molecule?
The activity, negative = inhibition was -0.359% (inactive).

What about the Potency [13] of the same molecule?
The Potency was “inactive”.

For `CCCCCCCCOC(=O)c1ccccc1C(=O)OCCCCCCCC`, which activity, negative = inhibition ([4]; parasite line A) is on record?
Its activity, negative = inhibition is 10.9% (inactive).

What about the activity, negative = inhibition ([4]; parasite line B) of the same molecule?
The activity, negative = inhibition was -23.5% (inactive).

What about the Potency [13] of the same molecule?
The Potency was “inactive”.
